Screening results deposited in PubChem BioAssay by The Scripps Research Institute Molecular Screening Center.
Compounds with a hit are over-represented: about 2.8% of the library has one in this group of screens.
MsrA inhibitor: bovine MsrA enzyme inhibitors, primary screen, biochemical, absorbance, HTS; 0.75% of 360,000 active; Methionine sulfoxide reductase A (Bos taurus); purified bovine MsrA, absorbance read-out; inhibition, % at 15.5 µM; in the data active = inhibition above about 4.5%;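 note: 0% = vehicle wells with enzyme and 100% = reference inhibitor wells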
HGIII-sPLA2 inh: human group III sPLA2 inhibitors, primary screen, biochemical, QFRET, BODIPY PC-A2 liposome substrate; Group 3 secretory phospholipase A2 (Homo sapiens), Q9NZ20; QFRET BODIPY PC-A2 liposome hydrolysis, fluorescence; inhibition, % at 12.2 µM; 0.56% of 370,000 active; AID 743126, 2013;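 active = inhibition above mean plus 3 SD of compounds lying within the high and low control bounds, cut at about 19% in these data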;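 note: 0% = median of test compound wells and 100% = no enzyme DMSO wells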
Target sequence (Q9NZ20 whole entry, looked up): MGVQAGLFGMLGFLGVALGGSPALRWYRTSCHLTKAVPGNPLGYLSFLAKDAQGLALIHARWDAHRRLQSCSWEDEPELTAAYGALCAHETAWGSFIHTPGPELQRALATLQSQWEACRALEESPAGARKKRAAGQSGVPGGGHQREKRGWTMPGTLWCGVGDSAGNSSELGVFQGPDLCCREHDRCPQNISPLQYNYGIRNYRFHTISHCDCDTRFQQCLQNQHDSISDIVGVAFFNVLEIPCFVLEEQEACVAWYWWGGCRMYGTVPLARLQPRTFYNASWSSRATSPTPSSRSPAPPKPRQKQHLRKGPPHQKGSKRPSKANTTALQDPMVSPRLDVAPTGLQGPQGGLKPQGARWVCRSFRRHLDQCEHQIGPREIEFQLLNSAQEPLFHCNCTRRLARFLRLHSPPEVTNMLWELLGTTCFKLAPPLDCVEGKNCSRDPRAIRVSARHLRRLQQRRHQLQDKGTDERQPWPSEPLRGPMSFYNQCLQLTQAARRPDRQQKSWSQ
rCAG RNA binder: binders of r(CAG) RNA repeats, primary screen, biochemical, fluorescence. r(CAG) RNA repeat, TO-PRO-1 dye displacement fluorescence. 1.3% of 370,000 active. inhibition, % at 3 µM;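 active = inhibition above the plate cutoff, the mean of all test compounds on that plate plus 3 SD, cut at about 35% in these data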;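 note: 0% = DMSO alone and 100% = 100 µM mitoxantrone as full dye displacement; higher means more dye released from RNA so lower well fluorescence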
bovine MsrA act: bovine MsrA enzyme activators, primary screen, biochemical, absorbance, HTS | Methionine sulfoxide reductase A (Bos taurus) | purified bovine MsrA, absorbance read-out | activation, % at 10.6 µM | 0.3% of 360,000 active | AID 602163, 2012; in the data active = activation above about 7.5%;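 note: 0% = vehicle and 100% = reference activator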
rCAG bind conf: small molecules binding CAG repeat RNA – biochemical, fluorescence, confirmation; inhibition, % at 3 µM; AID 652065, 2013; r(CAG) RNA repeat, TO-PRO-1 dye displacement fluorescence; shares compounds with rCAG RNA binder; 70% of 4,300 active;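 active = inhibition above a per-plate cutoff, the mean inhibition of sample wells plus 3 SD, cut at about 35% in these data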;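 note: loss of TO-PRO-1 fluorescence as compound displaces dye from 1x1 AA loop RNA; 0% = DMSO only wells and 100% = 100 µM mitoxantrone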
DNA CAG counter: displacement of TO-PRO-1 from CAG DNA duplex, counter-screen for rCAG RNA repeat binder project, biochemical, fluorescence, TO-PRO-1 dye, d(CAG) DNA oligo. inhibition, % at 3 µM. d(CAG) DNA oligo TO-PRO-1 dye displacement. shares compounds with rCAG RNA binder. 94% of 4,300 active;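 active = inhibition above its plate's cutoff, the mean test-well inhibition plus 3 SD, cut at about 4.8% in these data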;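 note: 0% = DNA dye mix with DMSO and 100% = 100 µM mitoxantrone; hits displace the dye from DNA and so lower well fluorescence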
dCAG dye DR: inhibitors of DNA CAG/GTC TO-PRO-1 complex, dose response, counter-screen for rCAG RNA repeat binder project, biochemical, fluorescence, TO-PRO-1 dye | DNA CAG/GTC duplex TO-PRO-1 dye displacement fluorescence | shares compounds with rCAG RNA binder | IC50, µM | 20% of 250 active; in the data active = IC50 below about 10 µM
An asterisk follows results filed as active; i = inactive; . = not tested or not shown.

SMILES	MsrA inhibitor	HGIII-sPLA2 inh	rCAG RNA binder	bovine MsrA act	rCAG bind conf	DNA CAG counter	others
COc1ccc(/C=C/C(=O)OCC(=O)NCC2CCCO2)cc1 (stereo not drawn)	0.9	2.5	-0.7	-11.3	.	.
CCc1nnc(NS(=O)(=O)c2ccc(N=Cc3c(C)[nH]n(-c4cccc(Cl)c4)c3=O)cc2)s1	2.2	7.4	52.8*	1.2	85.8*	63.1*
CC1=C(C(=O)OC(C)C)C(c2ccc(Cl)cc2)n2c(sc(=Cc3ccc(OCC(=O)O)cc3)c2=O)=N1 (stereo not drawn)	0.5	-12.4	41.8*	-3.7	64.0*	30.0*	dCAG dye DR=>29.9
CC(C)CC1NC(=S)N(C2CCCCC2)C1=O (stereo not drawn)	1.0	-56.3	-7.7	0.2	.	.
N#Cc1c(C#N)c(-c2ccccc2)n(-c2ccccc2)c1N	0.1	-3.7	0.8	-3.7	.	.
N#C/C(=N\Nc1ccc(Cl)cc1)C(=O)c1ccsc1	-0.2	-11.4	47.2*	-4.3	40.0*	8.1*
O=C(O)c1cccc(NC(=O)c2ccc(COc3ccc(Cl)cc3)cc2)c1	-0.1	-9.5	47.0*	-9.7	53.5*	16.3*
CC(=O)Nc1c(C)ccc([N+](=O)[O-])c1C	1.1	7.2	0.1	-5.7	.	.
CCc1ccc([C@H]2C(C(=O)O)=C[C@@H](CC)N2S(=O)(=O)c2ccc(C)cc2)cc1	0.7	-0.9	21.0	-1.7	.	.
COc1cc(/C=C2\C(=N)N3N=C(S(C)(=O)=O)SC3=NC2=O)ccc1OCCOc1ccccc1C	2.0	-11.6	39.5*	-2.2	91.2*	76.0*
CC(C)(C)c1ccc(S(=O)(=O)NC(=O)C2(C)CCN2C(=O)C2(c3ccccc3)CC2)cc1 (stereo not drawn)	-0.6	-17.1	47.1*	-1.3	39.9*	10.1*
CC(=O)c1ccc(NS(=O)(=O)c2cccc(C(=O)Nc3ccccc3C(=O)O)c2)cc1	1.6	-22.5	48.6*	-1.2	29.2	6.4*
COc1ccc(/C=C2\SC(=S)N(C(Cc3ccccc3)C(=O)O)C2=O)cc1 (stereo not drawn)	0.4	-28.5	65.0*	-4.1	71.4*	33.6*	dCAG dye DR=i
Cc1cc(NS(=O)(=O)c2ccc(NC(=O)CCCOc3cccc(C)c3C)cc2)no1	0.7	-38.1	63.1*	-2.7	62.2*	16.9*
CC1=NN(c2nc(-c3ccc(F)cc3)cs2)C(=O)C1	.	.	.	-1.8	.	.
COc1ccc([C@@H]2CC=C(C(=O)O)[C@H](c3ccc(Cl)cc3)N2S(=O)(=O)c2ccc(C)cc2)cc1OC	0.0	-2.9	57.5*	-1.9	34.1	9.3*
CC(OC(=O)c1cc(Br)ccc1O)C(=O)NCc1ccc2c(c1)OCO2 (stereo not drawn)	0.6	13.9	0.9	-2.1	.	.
Cc1ccc2c(c1)CCCN2S(=O)(=O)c1cccc(C(=O)Nc2ccccc2C(=O)O)c1	-0.8	-49.6	83.5*	-1.6	84.6*	63.0*
O=c1nc2ccc(Cl)cn2c2ccc(S(=O)(=O)N3CCCCC3)cc12	2.1	-13.2	40.7*	-2.9	7.6	4.4*
CC(/C=C/c1ccc(N(C)C)cc1)=N\N=C(/N)SC1CC(=O)N(c2ccc(C(=O)O)cc2)C1=O (stereo not drawn)	0.1	-1.4	7.0	-4.6	.	.
CCC(C)Nc1nc(N)c([N+](=O)[O-])c(NCCO)n1 (stereo not drawn)	3.2	-0.4	1.9	-4.8	.	.
CCOC(=O)N1CCN(C(=O)CN(c2ccccc2OC)S(=O)(=O)c2ccc(C)cc2)CC1	-1.1	-1.2	-4.7	-5.7	.	.
O=S(=O)(Nc1nc(CN2CCOCC2)nc2sc3c(c12)CCCC3)c1cc(F)ccc1F	0.4	-15.0	50.5*	2.0	38.5*	9.6*
C/C(=N\NC(=O)c1csc(C)c1C)c1ccco1	-1.1	6.9	2.6	-0.8	.	.
COc1ccc(C(=O)Nc2ccc(S(=O)(=O)N3CCCC3)cc2)cc1	-0.3	-8.2	2.8	-2.7	.	.
SMILES	MsrA inhibitor	HGIII-sPLA2 inh	rCAG RNA binder	bovine MsrA act	rCAG bind conf	DNA CAG counter	others
O=C(O)c1ccc(Cl)c(NC(=S)NC(=O)c2cccc(COc3ccccc3)c2)c1	-0.5	-0.7	9.5	0.4	.	.
COc1ccc(NC(=S)N(CCCN2CCOCC2)Cc2ccccn2)cc1	0.3	-2.2	-4.9	-3.0	.	.
CC(=O)c1cccc(NC(=O)C2Cc3c(-c4cccc(C(N)=O)c4)ccnc3O2)c1 (stereo not drawn)	0.0	-4.5	3.6	-0.8	.	.
CCOC(=O)N=Nc1c(O)n(CC(=O)OC)c2ccccc12	1.5	-0.4	1.2	-10.1	.	.
CC(=O)Nc1ccc(S(=O)(=O)Oc2cccc(/C=N/N=C3/NC(=O)C(CC(=O)O)S3)c2)cc1 (stereo not drawn)	4.1	-10.1	23.4	-10.7	.	.
CCCCCCCCCCS(=O)(=O)N/N=C/c1ccc([N+](=O)[O-])cc1	0.3	-19.9	42.2*	-3.3	52.2*	15.9*
COc1cc(/C=N/NC(=O)c2ccncc2)cc(OC)c1OC	1.7	-0.2	-1.1	-2.8	.	.
CC(=O)Nc1ccc(C=NNc2ccc([N+](=O)[O-])cc2S(=O)(=O)Nc2ccccc2C(=O)O)cc1	0.8	-23.9	57.0*	-7.4	88.7*	64.8*
Cc1nc(NS(=O)(=O)c2ccccc2)sc1C(=O)N/N=C/c1ccccc1	2.5	-11.4	68.8*	-4.5	42.5*	10.6*
COc1cccc(/C=N/NC(=O)c2cccc(N3CCCC3=O)c2)c1	-1.1	0.2	-6.0	-2.5	.	.
Cc1ccc(NC(=O)c2cc(=O)[nH]c3ccc(S(=O)(=O)N4CCOCC4)cc23)nc1	2.4	5.4	4.8	-3.1	.	.
COC(=O)c1c(C)[nH]c(C)c1-c1ccc(C)cc1	0.3	11.8	43.2*	2.2	2.4	0.7
O=C1CCCC(O)=C1N=Nc1ccc(Cl)c(Cl)c1	4.0	1.8	4.1	-1.6	.	.
Cc1ccc(OCc2nnc(SCC(=O)Nc3ccc(S(=O)(=O)Nc4cc(C)nc(C)n4)cc3)n2Cc2ccco2)cc1	.	-28.2	37.8*	.	46.8*	13.1*
O=C(O)c1ccccc1N/N=C/c1cc(Br)cc(Br)c1O	3.0	-3.3	45.4*	-10.9	92.3*	74.7*
COc1ccc(C(=O)NC(=S)NNC(=O)COc2ccccc2)cc1	-0.6	6.8	9.3	4.6	.	.
O=C(O)CN1C(=O)/C(=C/c2ccccc2Cl)Oc2ccccc21	4.2	-7.4	39.4*	-2.4	35.4*	7.3*
Cc1cc(C)nc(CCNC(=O)c2cc(COc3ccccc3)on2)n1	-1.1	-12.0	-4.4	-0.1	.	.
CCC(C)n1c(NC(=O)c2ccccc2)c(C#N)c2nc3ccccc3nc21 (stereo not drawn)	0.1	-5.5	38.1*	-2.4	68.2*	30.9*
Cc1sc2nc(CN3CCOCC3)nc(NS(=O)(=O)c3cc(Cl)ccc3Cl)c2c1C	1.2	-21.4	53.3*	5.8	46.1*	10.4*
